Screens from PubChem BioAssay.
The list is not random: actives were taken first. Their share in the collection is about 9.9%.
HPGD inh = blocks human HPGD enzyme activity; P15428; purified HPGD, NADH fluorescence kinetic, PGE2 substrate; Potency, µM, for inactives: at the highest dose activity change, negative = inhibition, hits mostly inhibitors; actives 4.3% (n = 150,000); AID 894
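NADH formation kinetics: reaction with 30 uM PGE2 and 1 mM NAD+ (final), 20 nM enzyme, Tris-HCl pH 8 with Tween 20, after 15 min compound preincubation at room temperature. Fluorescence change, last versus first of five reads.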
Tau FP inhib = tau fibrillization inhibition (FP); P10636; K18 P301L tau heparin fibrillization, Alexa594 FP, 6 h; Potency, µM (highest dose often 57.7 µM), without a hit: top-dose activity, negative = inhibition, usual class: inhibitors; actives 0.39% (n = 280,000); AID 1468; active = well fitted curve in the direction sought with a large enough effect; inconclusive = small, poorly fitted or top-dose-only effect, or another doubt; inactive = no such curve, though single readings can be large; an effect the other way counts as inactive or inconclusive; also: nearly all actives have a fitted effect of over 55% in size
Target sequence (P10636 561-689 P618L limits assumed): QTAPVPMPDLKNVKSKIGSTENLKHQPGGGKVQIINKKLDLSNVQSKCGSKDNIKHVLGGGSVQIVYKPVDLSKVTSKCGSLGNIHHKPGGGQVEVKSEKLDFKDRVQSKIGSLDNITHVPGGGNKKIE
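Human K18 P301L fragment (15 uM unlabeled plus 0.24 uM Alexa 594-labeled) in 100 mM sodium acetate pH 7 with compound, aggregation induced by 20 uM heparin for 6 hr at 37 C. ThT (30 uM) added for 1 hr, then Alexa 594 FP read.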
Tau ThT inhib = inhibitors of human tau fibril formation, thioflavin T binding; AID 1460; actives 2.1% (n = 270,000); P10636; recombinant tau K18 P301L, heparin-induced fibrillization, ThT fluorescence; Potency, µM (titrated, usually from 57.4 µM), inactives show at the top dose activity, negative = inhibition, usual class: inhibitors; active = well fitted curve in the direction sought with a large enough effect; inconclusive = small, poorly fitted or top-dose-only effect, or another doubt; inactive = no such curve, though single readings can be large; an effect the other way counts as inactive or inconclusive; also: nearly all actives have a fitted effect of over 55% in size
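Heparin-induced (20 uM) aggregation of recombinant human K18 P301L tau, 15 uM unlabeled with 0.24 uM labeled, pH 7 acetate buffer, 6 hr at 37 C with compound. Fibrils quantified by 30 uM ThT fluorescence after 1 hr ambient incubation.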
Tau fluor counter = counter-screen for tau fibril formation inhibitors | tau K18 P301L (four-repeat tau fragment) Alexa594 fluorescence, heparin fibrillization | Potency, µM (doses to about 57.7 µM), for the others: at the highest dose activity change, negative = decrease | actives 0.93% (n = 280,000); active = well fitted curve in the direction sought with a large enough effect; inconclusive = small, poorly fitted or top-dose-only effect, or another doubt; inactive = no such curve, though single readings can be large; an effect the other way counts as inactive or inconclusive; also: nearly all actives have a fitted effect of over 55% in size
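Human K18 P301L tau (15 uM unlabeled plus 0.24 uM Alexa 594-labeled, final) in 100 mM sodium acetate pH 7 was mixed with compound and 20 uM heparin and incubated 6 hr at 37 C.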
KDM4E inh = blocks human JMJD2E demethylase activity. B2RXH2. JMJD2E catalytic domain, FDH-coupled NADH fluorescence (FDH is formaldehyde dehydrogenase). Potency, µM (series often up to 57.1 µM), for the others: top-dose activity change, negative = inhibition, hits mostly inhibitors. actives 1.6% (n = 230,000). AID 2147;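 also: 0% = wells with enzyme and -100% = buffer wells without enzyme; nearly all actives have a fitted effect of over 50% in size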
ALDH1A1 inh = blocks purified human ALDH1A1 activity. Purified ALDH1A1, NADH fluorescence, propionaldehyde substrate. actives 7.3% (n = 220,000). AID 1030. Potency, µM (series often up to 75.3 µM), without a hit: top-dose activity, negative = inhibition, hits mostly inhibitors. P00352;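 also: plate controls were no enzyme wells and a reference inhibitor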
Target sequence (P00352 whole entry, looked up): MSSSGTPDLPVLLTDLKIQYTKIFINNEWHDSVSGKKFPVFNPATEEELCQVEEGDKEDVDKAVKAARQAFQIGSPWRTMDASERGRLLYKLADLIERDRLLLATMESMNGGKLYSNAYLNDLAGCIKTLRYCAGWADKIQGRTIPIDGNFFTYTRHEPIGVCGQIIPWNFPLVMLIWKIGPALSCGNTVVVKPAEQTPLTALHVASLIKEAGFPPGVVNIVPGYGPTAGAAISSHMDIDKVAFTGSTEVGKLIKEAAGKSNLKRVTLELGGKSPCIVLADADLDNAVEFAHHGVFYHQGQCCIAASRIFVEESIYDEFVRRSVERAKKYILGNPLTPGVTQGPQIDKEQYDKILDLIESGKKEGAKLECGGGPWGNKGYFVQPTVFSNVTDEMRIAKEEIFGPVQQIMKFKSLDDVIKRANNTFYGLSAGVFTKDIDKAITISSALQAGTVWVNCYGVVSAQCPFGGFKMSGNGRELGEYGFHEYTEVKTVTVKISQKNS
Active calls of the source: *; ? = inconclusive; . = no result shown; ! = not confirmed by another sample; [ ] = remark or other dose. Unless noted, calls follow the shape of the dose curve; as a rule, active = well fitted inhibition curve with a large enough effect (not every such curve was filed as active); inconclusive = small, poorly fitted or top-dose-only effect, or another doubt; inactive = no such curve, though single readings can be large or run the other way. Unless noted, % is scaled to controls: 0 for no effect and ±100 for the full control effect; potency is read from the fitted curve at half-maximal effect.

SMILES	HPGD inh	Tau FP inhib	Tau ThT inhib	Tau fluor counter	KDM4E inh	ALDH1A1 inh
COCCN(C(=O)c1ccco1)C(C(=O)NC1CCCC1)c1cccs1 (centres undefined)	-0.3%	9.2%	-3.3%	5.9%	-5.9%	?
Cc1ccc(/C=C/C(=O)Nc2nccs2)o1	25.1µM*	?	?	-20.4%	-27.1%	?
O=C(CCN1C(=O)/C(=C/c2cccc(Br)c2)SC1=S)Nc1cccnc1	.	-17.3%	?	-22.0%	-0.5%	9.8%
CCn1c(NCc2cc(Br)ccc2NS(=O)(=O)c2ccc(C)cc2)nc2ccccc21	-8.5%	-6.1%	-7.9%	?	6.2%	8.7%
CSc1nc(C)c2c(c1C#N)CCCC2	-20.2%	-5.0%	-11.5%	-10.7%	0.8%	25.1µM*
COc1ccc(NC(=O)Nc2cc3oc4ccccc4c3cc2OC)cc1	?	?	?	8.91µM*[quencher]	?	?
O=C(Cc1ccc(F)cc1)N/N=C/c1ccncc1	-4.5%	5.0%	-6.9%	-0.6%	0.4%	6.1%
O=C(CSc1nc2ccccc2s1)c1cc2ccccc2o1	22.4µM*	-1.8%	-14.1%	-17.6%	-6.0%	?
CC1=C(C(=O)Nc2cccc(C)c2C)C2(CCCCC2)OC1=O	.	0.8%	-3.6%	?	.	.
Cn1c(Cl)cnc1C1CC(=O)c2cc(Cl)ccc2O1 (centres undefined)	?	0.0%	?	-11.7%	-29.6%	17.8µM*
CCOC(=O)CSc1nnc(CNC(=O)c2ccc(S(=O)(=O)N3CCCC3)cc2)n1C	-1.7%	3.5%	2.6%	5.6%	-5.1%	18.9µM*
COc1ccc(/C(C)=N/Nc2nc3ccccc3nc2C)cc1	.	6.1%	11.2µM*	?	?	.
O=C(NCc1cccs1)c1ccc2ccccc2n1	.	-1.4%	-8.1%	-10.1%	0.4%	-8.7%
COc1ccc(-n2c(SCC(=O)Nc3ccccc3)nnc2-c2ccc(NS(=O)(=O)c3ccc(C)cc3)cc2)cc1	-2.5%	?	1.7%	-27.8%	-9.8%	10.8%
COc1ccc(CCNC(=O)c2cc(C)nc3c2c(C)nn3-c2ccc(C)cc2)cc1OC	.	-8.9%	-18.4%	-17.3%	.	.
O=C(Cn1cc(S(=O)(=O)Cc2cccc(Cl)c2)c2ccccc21)NCCc1ccccc1	.	-14.5%	5.0%	-4.6%	.	.
O=C1C2C3C=CC(C3=C3CCCCC3)C2C(=O)N1Cc1ccccc1 (centres undefined)	-23.1%	-0.9%	-14.3%	-6.3%	-22.2%	6.31µM*
CC(c1ccccc1)N1C(=O)c2ccc(C(=O)NCc3ccco3)cc2C1=O (centres undefined)	-3.7%	0.1%	-13.1%	-20.4%	-13.8%	?
Cc1cc(-n2c(SCc3ccccc3F)nc3n[nH]c(C)c3c2=N)ccc1Cl	.	17.8µM*	4.9%	-20.6%	?	?
Cc1ccc(C2CC2c2n[nH]c(=S)n2-c2ccc(C)cc2)cc1 (centres undefined)	?	5.8%	-19.7%	-15.6%	-4.3%	?
C/C(=N\Nc1ccc(Cl)c(Cl)c1)c1ccc(-n2ccnc2)cc1	-23.1%	2.2%	?	14.1µM*[quencher]	-14.7%	?
CC1=NN(c2ccc(C)c(C)c2)C(=O)/C1=C/c1ccc2c(c1)n(C)c(=O)n2C	-18.7%	11.7%	-18.1%	-5.3%	?	?
CCCCSc1nnc2c(n1)OC(C(=O)c1ccccc1)Nc1ccccc1-2 (centres undefined)	-17.5%	?	31.6µM*	?	0.2%	20µM*
O=C(NC1CCCCCC1)C(=S)NCc1ccccc1	.	9.6%	-14.6%	-11.8%	-3.6%	25.1µM*
COc1ccc(C(=O)Nc2nnc(S(=O)(=O)N3CCC(C)CC3)s2)cc1OC	.	0.8%	12.6µM*	?	.	.
SMILES	HPGD inh	Tau FP inhib	Tau ThT inhib	Tau fluor counter	KDM4E inh	ALDH1A1 inh
Cc1ccc2[nH]c(=O)c(C(c3nnnn3CC3CCCO3)N3CCCc4ccccc43)cc2c1 (centres undefined)	-9.0%	5.5%	?	-19.6%	-11.9%	12.6µM*
O=C(CNc1cccc([N+](=O)[O-])c1)N/N=C/c1ccc([N+](=O)[O-])o1	.	?	?	-14.3%	-23.1%	2µM*
CC(=O)n1cc([C@H]2C=C(C(=O)N3CCN(Cc4ccccc4)CC3)O[C@@H](OCCCCO)C2)c2ccccc21	.	0.9%	-13.0%	-0.1%	?	28.2µM*
CCCC1=Nc2cc(C(=O)NC3CCCC3)ccc2Sc2ccc(C)cc21	.	6.5%	-5.8%	-3.7%	.	.
Oc1cc2c(cc1C(c1ccc(Cl)c(Cl)c1)N1CCCC1)OCO2 (centres undefined)	.	-5.7%	7.1%	3.1%	2.2%	0.794µM*
Cc1ccc(O)c(-c2cc(C(F)(F)C(F)F)[nH]n2)c1	15.8µM*	4.0%	2.0%	?	-10.4%	16.9%
CNC(=O)C1C(=S)NC(N)=C(C#N)C1c1ccccc1 (centres undefined)	-7.9%	15.8µM*	20µM*	-28.4%	?	17.8µM*
NCC(O)C1CCCCCCC1 (centres undefined)	-14.2%	4.6%	-16.1%	?	?	-11.0%
N#CC1=C(S)N(c2ccccc2)C(c2cccs2)NC1=O (centres undefined)	31.6µM*	?	?	-11.4%	-25.0%	20µM*
CC(=O)Nc1ccc(S(=O)(=O)Nc2nc3ccccc3nc2Nc2ccc(S(N)(=O)=O)cc2)cc1	?	-3.7%	?	-26.1%	?	?
COC(=O)c1c(SCC(=O)Nc2cccc(Cl)c2C)[nH]c2ccccc2c1=O	.	?	15.8µM*	-27.2%	.	.
COc1ccc(Br)cc1CNC(=O)c1cc2n(n1)CCCN(Cc1ccc(C)cc1)C2=O	.	0.5%	-12.7%	-8.7%	.	.
CS(=O)(=O)N(CCC#N)Cc1ccc(/C=C2\C(=O)Nc3ccccc32)o1	.	-9.3%	?	-10.8%	-6.1%	0.1%
c1ccc(-c2cnn3c(-c4ccccc4)c(-c4ccccc4)nc3n2)cc1	20µM*	-1.0%	-7.7%	-6.5%	4.0%	-2.0%
Cc1ccc(NC(=O)COC(=O)C(NS(=O)(=O)c2ccc(Cl)cc2)C(C)O)c(Br)c1 (centres undefined)	1.4%	8.8%	-16.1%	-15.8%	6.5%	3.55µM*
Cc1ccc2oc(-c3ccc(Cl)c(NC(=O)c4cc5ccccc5o4)c3)nc2c1	.	1.7%	-3.5%	2.7%	.	.
CCOC(=O)c1sc(NC(=S)NC(=O)c2ccccc2)c(C(=O)OCC)c1C	-11.1%	?	4.2%	1.6%	-2.0%	-5.6%
COc1cc(C2SC[C@H]3C(=O)N(c4ccccc4)C(=O)N23)cc(OC)c1OC (some centres undefined)	.	-10.4%	-7.4%	-11.0%	.	.
